According to PubChem BioAssay (NCATS):
“And” between values parts separate entries of the source, which are not always exact repeats. Equal values may be shown once. Inconclusive results are not listed. The source made the active and inactive calls. Unless noted, calls come from the whole dose curve; as a rule, active = well fitted curve in the direction sought with a large enough effect; inconclusive = small, poorly fitted or top-dose-only effect, or another doubt; inactive = no such curve, though single readings can be large; an effect the other way counts as inactive or inconclusive.

Assays:
[1] = system: HIV-1 nucleocapsid protein NCp7 (binding to TG oligonucleotide); assay: HIV Nucleocapsid (AID 346; call rule not given here;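 note: potency is the fitted concentration of half-maximal effect; potency is for inhibitors that block NC binding and lower polarization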); conditions: HIV-1 NC / fluorescein-TGTGTGTG probe, fluorescence polarization
Procedure, shortened: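 Fluorescence polarization readout: labelled TG4xF oligo (10 nM) with 100 nM nucleocapsid protein, high-salt (250mM NaCl) Hepes pH 7.5 buffer containing zinc and fresh reducing agents. Compounds added by pin tool; incubation 1 hr, room temperature.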

[2] = target: Lysosomal acid glucosylceramidase (Homo sapiens) (UniProt P04062); assay: Glucocerebrosidase-p2 (AID 348; in the data active = potency below about 10 µM; note: potency is the fitted concentration of half-maximal effect); conditions: purified GBA, blue fluorogenic substrate, 40 min
Lysosomal acid glucosylceramidase (Homo sapiens), sequence (P04062 whole entry, looked up): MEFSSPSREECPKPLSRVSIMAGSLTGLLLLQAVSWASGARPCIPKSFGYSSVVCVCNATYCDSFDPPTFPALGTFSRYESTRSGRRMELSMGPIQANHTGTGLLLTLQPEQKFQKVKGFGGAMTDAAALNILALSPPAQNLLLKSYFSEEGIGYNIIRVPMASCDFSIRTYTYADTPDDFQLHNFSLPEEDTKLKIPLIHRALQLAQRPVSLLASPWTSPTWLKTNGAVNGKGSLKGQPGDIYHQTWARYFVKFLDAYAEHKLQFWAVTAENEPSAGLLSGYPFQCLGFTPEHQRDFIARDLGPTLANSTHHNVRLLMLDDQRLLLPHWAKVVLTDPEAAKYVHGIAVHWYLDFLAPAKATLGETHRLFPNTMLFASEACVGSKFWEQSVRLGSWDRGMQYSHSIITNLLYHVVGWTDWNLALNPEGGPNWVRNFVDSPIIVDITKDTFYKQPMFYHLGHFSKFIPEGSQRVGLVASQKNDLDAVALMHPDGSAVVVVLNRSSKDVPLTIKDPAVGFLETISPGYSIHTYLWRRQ
Procedure, shortened: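 Normal human glucocerebrosidase (0.2 nM) with blue fluorogenic substrate (80 uM final) in citrate/phosphate pH 5.9 with 10mM sodium taurocholate, 0.01% tween-20; 40 min RT, NaOH/glycine stop; fluorescence Ex 365/Em 440; AC50 from a titration from 0.6 nM upwards.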

[3] = AP1 Signaling Pathway (AID 357; active = well fitted curve in either direction with a large enough effect, not every such curve was filed as active;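 note: ME-180 reporter cells stimulated with EGF at its EC50 level; % is set by controls: 0 for no effect and ±100 for the full control effect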)
Procedure, shortened: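 Cells are seeded overnight, exposed to compound titrations and an EC50 level of EGF for 5 hours at 37 °C, then loaded with CCF4 dye for 2.5 hours. Beta-lactamase activity under the AP-1 element is read as a blue/green ratio.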

[4] = target: Cytochrome P450 1A2 (Homo sapiens) (UniProt P05177); assay: p450-cyp1a2 (AID 410; calls by dose curve; note: potency is the fitted concentration of half-maximal effect;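 for activity change, negative = inhibition: -100% = full effect of reference inhibitor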)
Cytochrome P450 1A2 (Homo sapiens), sequence (P05177 whole entry, looked up): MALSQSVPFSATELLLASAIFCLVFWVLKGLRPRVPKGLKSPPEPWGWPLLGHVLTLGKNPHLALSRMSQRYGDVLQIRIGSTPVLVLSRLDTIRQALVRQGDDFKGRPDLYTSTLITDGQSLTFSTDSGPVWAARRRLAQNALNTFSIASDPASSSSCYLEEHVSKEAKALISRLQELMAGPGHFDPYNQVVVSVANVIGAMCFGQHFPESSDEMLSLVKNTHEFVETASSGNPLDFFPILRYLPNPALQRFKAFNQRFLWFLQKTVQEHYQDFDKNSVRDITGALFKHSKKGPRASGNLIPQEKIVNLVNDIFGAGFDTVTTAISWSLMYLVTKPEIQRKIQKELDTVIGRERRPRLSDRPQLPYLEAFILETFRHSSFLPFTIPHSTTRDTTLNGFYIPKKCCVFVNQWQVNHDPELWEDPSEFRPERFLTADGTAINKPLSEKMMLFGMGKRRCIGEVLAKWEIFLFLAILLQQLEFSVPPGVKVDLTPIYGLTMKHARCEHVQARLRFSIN
Procedure, shortened: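 20nM CYP1A2, 100uM Luciferin-ME (=Km), 100mM KPO4; cpd 10 min RT; +NADPH regen, 60 min RT; stop/detect 20 min; luminescence. Normalized to furafylline 57 uM = full inhibition.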

[5] = NFAT Signaling Pathway (AID 444; active = well fitted curve in either direction with a large enough effect, not every such curve was filed as active;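 note: carbachol stimulus at about its EC50 of 1 µM final; % is set by controls: 0 for no effect and ±100 for the full control effect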); conditions: Jurkat NFAT-bla M1, carbachol, beta-lactamase ratio, 5 h
Procedure, shortened: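 Jurkat cells with NFAT-driven β-lactamase reporter and co-expressed M1 receptor, stimulated with carbachol (final 1 uM, ~EC50), compound titration, 5 h at 37 °C. CCF4 loaded 1 h at RT; 460/530 nm ratio gave %activity and AC50.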

[6] = target: Glucocorticoid receptor (Homo sapiens) (UniProt P04150); assay: GR-EFC Redistribution (AID 451; calls by dose curve; note: potency is the fitted concentration of half-maximal effect); conditions: CHO-K1 GR-EFC translocation, beta-gal luminescence, 2 h
Glucocorticoid receptor (Homo sapiens), sequence (P04150 whole entry, looked up, the tested form may be a part): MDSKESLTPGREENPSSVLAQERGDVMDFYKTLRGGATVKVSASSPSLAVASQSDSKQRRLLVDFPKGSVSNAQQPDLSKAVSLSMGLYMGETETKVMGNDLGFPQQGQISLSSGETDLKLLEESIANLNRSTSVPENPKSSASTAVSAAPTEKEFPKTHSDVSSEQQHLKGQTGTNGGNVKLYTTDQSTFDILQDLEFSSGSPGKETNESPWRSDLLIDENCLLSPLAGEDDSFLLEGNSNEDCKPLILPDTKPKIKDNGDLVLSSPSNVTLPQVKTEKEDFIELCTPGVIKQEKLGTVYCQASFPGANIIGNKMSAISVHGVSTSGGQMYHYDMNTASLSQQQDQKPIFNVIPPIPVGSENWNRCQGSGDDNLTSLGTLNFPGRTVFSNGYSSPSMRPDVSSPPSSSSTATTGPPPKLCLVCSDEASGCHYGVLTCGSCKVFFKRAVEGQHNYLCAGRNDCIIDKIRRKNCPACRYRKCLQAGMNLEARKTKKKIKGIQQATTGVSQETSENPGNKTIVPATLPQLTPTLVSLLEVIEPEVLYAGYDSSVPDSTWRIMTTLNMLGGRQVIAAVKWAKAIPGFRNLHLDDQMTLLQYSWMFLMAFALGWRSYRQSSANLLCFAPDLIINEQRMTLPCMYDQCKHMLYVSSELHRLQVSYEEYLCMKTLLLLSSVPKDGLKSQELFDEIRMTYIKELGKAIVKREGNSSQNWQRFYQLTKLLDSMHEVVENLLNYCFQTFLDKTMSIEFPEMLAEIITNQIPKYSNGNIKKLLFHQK
Procedure, shortened: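 CHO-K1 cells expressing nuclear EA and GR-ED fragments of b-gal; compounds titrated up to 46 uM final, 2 h at 37 C. GR nuclear translocation read as complemented b-gal luminescence after 1 h RT detection.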

[7] = target: Mitogen-activated protein kinase 10 (Mus musculus) (UniProt Q61831); assay: JNK3 AlphaScreen Assay (AID 530; active = well fitted curve in either direction with a large enough effect, not every such curve was filed as active;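 note: kinase came from lysate of stimulated human HepG2 cells; signal reports phosphorylation of biotinylated GST-cJun 1-79 at Ser73 with 10 µM ATP; % is set by controls: 0 for no effect and ±100 for the full control effect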)
Procedure, shortened: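 HepG2 lysate (IL-1b/TNFa pre-activated) + biotin-GST-cJun 1-79 + anti-pSer73 cJun; cpd titration, 15 min RT; ATP 10 uM start; Tris pH 7.6, MgCl2, DTT, vanadate; beads in EDTA buffer; AlphaScreen.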

[8] = target: 3',5'-cyclic-AMP phosphodiesterase 4B (Homo sapiens) (UniProt Q07343); assay: qHTS Assay for Inhibitors of PDE-IV (AID 607; active = well fitted activation curve with a large enough effect in the main read-out, with a control signal flat, not every such curve was filed as active; note: % of control where 0% means no effect)
3',5'-cyclic-AMP phosphodiesterase 4B (Homo sapiens), sequence (Q07343 whole entry, looked up): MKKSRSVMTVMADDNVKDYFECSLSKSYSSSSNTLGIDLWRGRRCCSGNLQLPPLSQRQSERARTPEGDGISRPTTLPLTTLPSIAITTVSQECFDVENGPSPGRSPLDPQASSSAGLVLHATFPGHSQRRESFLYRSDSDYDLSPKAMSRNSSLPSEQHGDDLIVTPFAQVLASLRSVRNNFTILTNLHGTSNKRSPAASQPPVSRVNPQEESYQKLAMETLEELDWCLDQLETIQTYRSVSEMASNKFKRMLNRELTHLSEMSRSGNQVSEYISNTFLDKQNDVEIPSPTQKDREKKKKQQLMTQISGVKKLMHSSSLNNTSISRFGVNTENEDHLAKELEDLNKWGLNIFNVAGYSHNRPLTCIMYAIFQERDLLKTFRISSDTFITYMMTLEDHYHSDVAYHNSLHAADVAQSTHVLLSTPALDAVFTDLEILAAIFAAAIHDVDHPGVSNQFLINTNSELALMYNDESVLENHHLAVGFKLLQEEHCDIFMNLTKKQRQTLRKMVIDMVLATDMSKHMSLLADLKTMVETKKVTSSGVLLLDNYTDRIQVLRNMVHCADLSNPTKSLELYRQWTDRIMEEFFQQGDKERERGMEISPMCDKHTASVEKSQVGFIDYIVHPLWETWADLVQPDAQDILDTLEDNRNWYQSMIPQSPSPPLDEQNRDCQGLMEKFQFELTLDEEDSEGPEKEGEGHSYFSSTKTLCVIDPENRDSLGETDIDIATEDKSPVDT
Procedure, shortened: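 ACTOne HEK293 cells carry a modified cAMP-gated CNG channel and express endogenous PDE4; plated 1000 cells/well, compounds up to 22.9 uM final. Membrane-potential dye fluorescence (ex 535/em 590) was read; parental cells received 10 uM forskolin + 100 uM RO 20-1724.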

[9] = target: Cytochrome P450 2D6 (Homo sapiens) (UniProt P10635); assay: qHTS Assay for Inhibitors and Substrates of Cytochrome P450 2D6 (AID 891); note: potency is the fitted concentration of half-maximal effect; nearly all actives have a fitted effect of over 60% in size
Cytochrome P450 2D6 (Homo sapiens), sequence (P10635 whole entry, looked up): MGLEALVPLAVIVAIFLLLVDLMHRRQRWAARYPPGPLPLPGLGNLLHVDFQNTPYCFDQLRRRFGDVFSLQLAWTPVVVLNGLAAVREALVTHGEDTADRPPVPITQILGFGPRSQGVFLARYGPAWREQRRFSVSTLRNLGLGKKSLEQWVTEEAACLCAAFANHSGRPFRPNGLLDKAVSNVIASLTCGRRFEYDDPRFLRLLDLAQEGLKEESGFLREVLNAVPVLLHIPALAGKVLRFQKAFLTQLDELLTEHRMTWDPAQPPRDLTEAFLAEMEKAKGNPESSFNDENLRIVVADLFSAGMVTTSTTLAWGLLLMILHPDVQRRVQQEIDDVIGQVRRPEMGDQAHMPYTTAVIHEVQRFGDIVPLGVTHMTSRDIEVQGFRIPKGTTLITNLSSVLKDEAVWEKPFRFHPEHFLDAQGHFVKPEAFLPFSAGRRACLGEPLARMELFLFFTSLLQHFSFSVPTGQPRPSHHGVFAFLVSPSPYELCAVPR
Procedure, shortened: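 Luminescent read-out of luciferin formed by 5 nM human CYP2D6 demethylating 30 uM Luciferin-ME EGE (Km level) over 60 min at room temperature after NADPH regeneration addition. Data normalized to full inhibition by 1.43 uM quinidine.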

[10] = qHTS Assay for Lipid Storage Modulators (AID 1519; calls by dose curve); conditions: Drosophila S3 cells, BODIPY lipid droplet/cell ratio, laser cytometry, cells loaded with oleic acid
Procedure, shortened: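 Cells seeded at 5,000 per well were treated with compounds over a concentration series and loaded with oleic acid (400 uM, as added). Lipid droplet fluorescence (488 nm excitation, 500-530 nm channel) was read by laser-scanning cytometry and normalized to 20 uM Triacsin C.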

[11] = Primary qHTS for small molecule stabilizers of the endoplasmic reticulum resident proteome: Secreted ER Calcium Modulated Protein (SERCaMP) assay (AID 1508630); note: % is set by controls: 0 for no effect and ±100 for the full control effect
Procedure, shortened: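 The SH-SY5Y reporter protocol was run at 3 concentrations up to 38.3 uM (primary) or 11 concentrations (follow-up): 16 h compound, 100 nM thapsigargin for 4 h, then extracellular luciferase luminescence.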

[12] = target: Glucocorticoid receptor (Homo sapiens) (UniProt P04150); assay: GR-GFP Redistribution (AID 450;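 active = compounds whose dose series gives a full or clear partial fitted curve of increased nuclear translocation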; note: potency is the fitted concentration of half-maximal effect); conditions: U2OS GR-GFP nuclear translocation, laser cytometry, 2 h
[13] = target: Guanine nucleotide-binding protein G(i) subunit alpha-1 (Homo sapiens) (UniProt P63096); assay: qHTS Assay for Inhibitors of RGS12 GoLoco Motif Activity (Green Fluorophore) (AID 879);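 note: 0% = labeled peptide with Gαi1 and full inhibition = labeled peptide alone without protein; negative values mean loss of peptide binding seen as reduced polarization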
Guanine nucleotide-binding protein G(i) subunit alpha-1 (Homo sapiens), sequence (P63096 whole entry, looked up): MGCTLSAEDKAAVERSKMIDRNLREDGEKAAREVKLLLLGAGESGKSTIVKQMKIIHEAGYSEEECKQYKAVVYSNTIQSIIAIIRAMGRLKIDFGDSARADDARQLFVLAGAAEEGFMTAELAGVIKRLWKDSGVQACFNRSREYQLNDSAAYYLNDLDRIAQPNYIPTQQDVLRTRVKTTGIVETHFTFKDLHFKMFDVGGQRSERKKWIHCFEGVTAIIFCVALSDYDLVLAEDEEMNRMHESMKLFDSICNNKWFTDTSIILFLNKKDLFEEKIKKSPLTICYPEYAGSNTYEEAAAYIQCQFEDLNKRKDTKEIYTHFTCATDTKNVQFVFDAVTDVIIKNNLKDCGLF
Procedure, shortened: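 A drop in FITC polarization marked displacement of the FITC-tagged RGS12 GoLoco peptide (10 nM) from Gαi1 (50 nM). Compounds were incubated 10 min at room temperature in Tris pH 7.5 buffer containing 150 mM NaCl, 0.1 mM GDP and 0.05% NP40; unlabeled peptide titration served as control.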

[14] = target: Cytochrome P450 3A4 (Homo sapiens) (UniProt P08684); assay: qHTS Assay for Activators of Cytochrome P450 3A4 (AID 885); note: nearly all actives have a fitted effect of over 65% in size
Cytochrome P450 3A4 (Homo sapiens), sequence (P08684 whole entry, looked up): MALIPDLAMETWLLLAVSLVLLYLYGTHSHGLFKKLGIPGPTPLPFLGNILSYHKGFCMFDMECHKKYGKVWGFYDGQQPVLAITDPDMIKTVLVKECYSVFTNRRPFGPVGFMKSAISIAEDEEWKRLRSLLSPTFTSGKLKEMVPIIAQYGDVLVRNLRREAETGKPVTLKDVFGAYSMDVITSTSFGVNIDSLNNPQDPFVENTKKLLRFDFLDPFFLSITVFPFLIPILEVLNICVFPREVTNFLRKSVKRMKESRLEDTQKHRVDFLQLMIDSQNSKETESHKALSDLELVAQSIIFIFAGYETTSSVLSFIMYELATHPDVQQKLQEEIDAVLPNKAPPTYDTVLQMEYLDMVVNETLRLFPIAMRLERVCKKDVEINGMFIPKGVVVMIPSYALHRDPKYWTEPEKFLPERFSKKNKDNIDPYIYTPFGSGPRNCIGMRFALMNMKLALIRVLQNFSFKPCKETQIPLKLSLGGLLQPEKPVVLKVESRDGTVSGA
Procedure, shortened: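 CYP3A4 activity: Luciferin-PPXE O-dealkylation, 25uM substrate, 200mM KPO4, RT throughout. Read-out is luciferase luminescence; higher values reflect activation.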

[15] = qHTS Assay for Identification of Small Molecule Antagonists for NFkB Signaling Pathway (AID 895; active = well fitted inhibition curve with a large enough effect in the signal ratio, with a control signal flat, not every such curve was filed as active; the % refers to the signal ratio; note: potency is the fitted concentration of half-maximal effect)
Procedure, shortened: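 ME-180 NFkB-bla cells (beta-lactamase under NFkB response element), plated overnight, treated with compound then 10 pM TNF alpha (about EC50) for 5 hrs at 37 C. LiveBLAzer FRET read at 460/530 nm emission, 405 nm excitation.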

[16] = qHTS Assay for Identification of Small Molecule Agonists for Thrombopoietin (TPO) Signaling Pathway (AID 917); note: % is set by controls: 0 for no effect and ±100 for the full control effect
Procedure, shortened: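 Ba/F3 (mouse) + hTPO receptor + GpIIb-promoter luciferase; IL-3 withdrawn overnight; compound + 26 pM TPO (EC50), 24 hrs, 37 C, 5% CO2; Steadylite luminescence, 10 min RT.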

[17] = target: Muscarinic acetylcholine receptor M1 (Rattus norvegicus) (UniProt P08482); assay: qHTS Assay for Antagonists of Acetylcholine Muscarinic M1 Receptor: Kinetic Measurement of Intracellular Calcium Response (AID 943);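 note: Fluo-4 calcium signal as peak divided by basal fluorescence over 4 min; nearly all actives have a fitted effect of over 75% in size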
Procedure, shortened: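 Read-out: peak over basal Fluo-4 fluorescence, kinetic at 1 Hz for 4 min after EC80 carbachol (100 nM final). Rat M1-CHO cells, dye loaded 1 h at 37C, compound added 10 min before agonist.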

[18] = target: Pyruvate kinase (Leishmania mexicana) (UniProt Q27686); assay: qHTS Validation Assay for Inhibitors of Leishmania Mexicana Pyruvate Kinase (AID 945);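 note: 0% = DMSO only neutral control wells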
Procedure, shortened: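 An endpoint luciferase assay: 0.2 nM LmPYK E451W turns over 0.5 mM PEP with 0.1 mM ADP for 1 h at room temperature, pH 7.2, before PKLight addition. Values are normalized to DMSO-only wells.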

[19] = target: Pyruvate kinase PKM (Homo sapiens) (UniProt P14618); assay: qHTS Assay for Activators of Human Muscle Pyruvate Kinase (AID 954; active = well fitted curve in the direction sought with a large enough effect, not every such curve was filed as active;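 note: 0% = uninhibited enzyme and -100% = no enzyme or full thiadiazolimine inhibition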)
Procedure, shortened: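 A coupled luminescent readout tracked ATP made from ADP by purified PKM2. Final conditions included 0.1 nM enzyme, PEP and ADP at 0.5 and 0.1 mM, pH 7.2 imidazole buffer with BSA, and a one-hour room-temperature reaction.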

[20] = target: Alpha-galactosidase A (Homo sapiens) (UniProt P06280); assay: Counterscreen for Glucocerebrosidase Inhibitors: qHTS Assay for Human alpha-Galactosidase at pH 4.5 (AID 992); note: 0% is about no effect
Alpha-galactosidase A (Homo sapiens), sequence (P06280 whole entry, looked up): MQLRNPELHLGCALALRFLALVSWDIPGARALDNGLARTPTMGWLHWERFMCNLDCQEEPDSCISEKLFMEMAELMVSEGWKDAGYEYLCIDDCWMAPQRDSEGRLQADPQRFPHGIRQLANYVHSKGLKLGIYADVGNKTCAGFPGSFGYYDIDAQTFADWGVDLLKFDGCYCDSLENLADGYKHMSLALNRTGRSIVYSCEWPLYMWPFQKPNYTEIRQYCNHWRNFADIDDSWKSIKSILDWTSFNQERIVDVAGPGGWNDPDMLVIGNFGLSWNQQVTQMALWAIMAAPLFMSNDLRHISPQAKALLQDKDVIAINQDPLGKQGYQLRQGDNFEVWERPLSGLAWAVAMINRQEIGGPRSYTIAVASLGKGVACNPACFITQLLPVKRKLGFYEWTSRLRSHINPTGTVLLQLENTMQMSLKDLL
Procedure, shortened: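 Citrate buffer pH 4.5, Tween-20 0.005%. Enzyme 2 nM, substrate 80 uM, 20 min RT. Stop pH 10. Fluorescence Ex 365/Em 440. AC50 by Hill fit.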

[21] = target: alpha-glucosidase (Oryza sativa, rice) (UniProt Q653V4); assay: Counterscreen for Glucocerebrosidase Inhibitors: qHTS Assay for Rice alpha-Glucosidase at pH 5.0 (AID 997);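 note: 0% = full activity with enzyme and -100% = basal without enzyme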
Procedure, shortened: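 Endpoint fluorogenic assay at pH 5.0: compounds (0.7 nM to 77 uM) titrated against 4 nM rice enzyme and 400 uM 4-MU-alpha-glucoside for 20 min at room temperature; NaOH/glycine stop, read ex 365/em 440 nm, Hill-fitted AC50.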

[22] = target: Alpha-galactosidase (Coffea arabica) (UniProt Q42656); assay: Counterscreen for Glucocerebrosidase Inhibitors: qHTS Assay for Coffee Bean alpha-Galactosidase at pH 5.9 (AID 998);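 note: plate controls were uninhibited enzyme for no effect and no-enzyme basal signal for full effect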
Alpha-galactosidase (Coffea arabica), sequence (Q42656 whole entry, looked up): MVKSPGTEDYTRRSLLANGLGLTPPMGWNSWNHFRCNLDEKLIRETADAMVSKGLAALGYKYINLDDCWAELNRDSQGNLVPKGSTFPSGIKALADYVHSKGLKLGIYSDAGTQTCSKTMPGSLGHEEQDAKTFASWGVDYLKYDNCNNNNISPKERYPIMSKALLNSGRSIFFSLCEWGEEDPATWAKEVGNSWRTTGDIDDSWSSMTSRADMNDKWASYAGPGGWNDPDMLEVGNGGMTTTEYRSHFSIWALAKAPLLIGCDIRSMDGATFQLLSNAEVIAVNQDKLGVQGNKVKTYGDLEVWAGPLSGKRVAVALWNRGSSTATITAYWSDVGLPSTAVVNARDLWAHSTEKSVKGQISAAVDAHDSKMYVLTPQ
Procedure, shortened: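 Enzyme 2 nM + cpd (0.7 nM–77 uM titration) + 4-MU-alpha-Gal 80 uM, pH 5.9 citrate/Tween-20, RT 20 min, NaOH/glycine stop pH 10, fluor 365/440. Normalized to no-enzyme and full-activity controls; Hill-fit AC50.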

[23] = target: DNA dC->dU-editing enzyme APOBEC-3G (Homo sapiens) (UniProt Q9HC16); assay: qHTS for inhibitors of Vif-A3G interactions: Validation (AID 588379); note: 0% is about no effect
Procedure, shortened: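 Yellow fluorescence (Ex 488, Em 500-530) of Vif-coexpressing HeLa A3G-eYFP cells, scanned by Acumen cytometer, reports blocked A3G degradation. Cells plated at 700/well overnight at 37 deg C before compound addition, then a further overnight compound incubation at 37 deg C.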

[24] = Confirmatory qHTS for small molecule stabilizers of the endoplasmic reticulum resident proteome: Secreted ER Calcium Modulated Protein (SERCaMP) assay (AID 1508628); note: nearly all actives have a fitted effect of over 40% in size; note: potency is the fitted concentration of half-maximal effect
Procedure, shortened: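 GLuc-SERCaMP-expressing SH-SY5Y cells, pretreated 16 h with compound, are challenged with thapsigargin to empty ER calcium stores; after 4 h, coelenterazine is added directly to the medium and luminescence is imaged.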

[25] = Stat Signaling Pathway (AID 446; active = well fitted curve in either direction with a large enough effect, not every such curve was filed as active)
Procedure, shortened: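 Compound effects on IL-6-induced STAT reporter activity were measured in ME-180 cells. After overnight culture, cells were co-treated with 40 pM IL-6 for 5 hrs before beta-lactamase substrate loading at room temperature.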

[26] = Counterscreen qHTS for small molecule stabilizers of the endoplasmic reticulum resident proteome: GLuc-NoTag assay (AID 1508627);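 note: SH-SY5Y cells given compound then 100 nM thapsigargin to empty ER calcium; 0% = thapsigargin alone and -100% = DMSO vehicle control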
Procedure, shortened: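 Counterscreen line: SH-SY5Y-GLuc-NoTag. Seed, 5 h; compound, 19 h; thapsigargin 100 nM, 4 h; 37C/5% CO2. Readout: secreted GLuc luminescence, coelenterazine 0.07x final, no lysis.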

CC(C)CN1CCC2(CC1)CCN(S(C)(=O)=O)CC2
inactive: Potency [1] > 20 µM | Potency [2] > 11.4 µM | outcome [3] | Potency [4] | activity change, negative = inhibition ([5]; at 7.69 µM (top of the series)) 6.76% | Potency [6] > 46 µM | outcome [7] | Potency [8] | activity change, negative = inhibition ([10]; at 57.5 µM (top of the series)) -1.49% | outcome [11]
-17.2%: max response ([10]; measured here: lipid channel max response)
active: Potency [9] 794 nM
-15.1%: max response ([10]; measured here: cell count channel max response)

O=C(O)c1ccc(NC(=O)N2C[C@H]3C[C@@H](C2)c2cccc(=O)n2C3)cc1
inactive: outcome [11]

N#C/C(=C\c1ccc(O)c(O)c1)C(N)=S
active: Potency [4] 12.6 µM and 6.31 µM | Potency [15] 5.62 µM | Potency [24] 10 µM
inactive: activity change, negative = inhibition ([5]; at 38 µM (top of the series)) -11.5% | Potency [12] > 46 µM | Potency [6] > 46 µM | outcome [7] | Potency [8] | outcome [13] | Potency [14] | outcome [16] | Potency [17] | Potency [18] | outcome [19] | outcome [20] | outcome [21] | outcome [22] | outcome [23]

COc1ccc(NC(=O)N2CCCC3(CCN(C(=O)Oc4ccccc4)CC3)C2)cc1
inactive: Potency [2] > 11.4 µM | outcome [3] | outcome [25] | Potency [6] > 46 µM | outcome [7] | Potency [8] | Potency [14] | outcome [26] | Potency [24]
active: Potency [4] 12.6 µM
